# The list is not random: actives were taken first. Their share in the collection is about 3.8%.
# ATXN viability: Viability Counterscreen for Primary qHTS for Inhibitors of ATXN expression; S2 cells (HEK-293 line with an ATXN2-luciferase reporter) viability, CellTiter-Fluor protease fluorescence, 24 h; Potency, µM (titrated, usually from 56.7 µM), actives largely listed as cytotoxic; hit rate 0.49% among 400,000; AID 651635, 2014; also: nearly all actives have a fitted effect of over 40% in size
# HepG2 tox: qHTS for Inhibitors of TGF-b: Cytotox Counterscreen. HepG2 CAGA-GFP viability, ATP luminescence, 18 h. Potency, µM (series often up to 46.1 µM), without a hit: at the top dose activity change, negative = cytotoxicity, actives largely listed as cytotoxic. hit rate 0.76% among 410,000
#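 HepG2 CAGA-GFP cells (1000/well, DMEM with 1% FBS) received compound, then TGF-beta at 500 pg/mL final, and were incubated 18 hours at 37 degrees C. Viability was read by CellTiter-Glo luminescence. Media-only wells were set as complete cell-killing and DMSO as no toxicity.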
# HT1080 IDH1KD tx: qHTS for induction of synthetic lethality in tumor cells producing 2HG: qHTS for the HT-1080-IDH1KD cell line. hit rate 2% among 360,000. HT-1080 IDH1 knockdown viability, ATP luminescence, 48 h. AID 686971, 2013. Potency, µM (series often up to 46.1 µM), for the others: at the highest dose activity, negative = toxicity, actives largely listed as cytotoxic;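 also: 0% = DMSO wells and -100% = cell-free medium wells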
#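 CellTiter-Glo luminescence after 48 h compound exposure at 37 degrees C of IDH1-knockdown HT-1080 cells in 5% FBS RPMI. %Activity scaled between DMSO wells and cell-free media wells, with curves fitted and assigned curve classes.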
# HT1080-NT tox: qHTS for induction of synthetic lethality in tumor cells producing 2HG: qHTS for the HT-1080-NT fibrosarcoma cell line. AID 686970, 2013. HT-1080-NT fibrosarcoma viability, CellTiter-Glo ATP luminescence, 48 h. Potency, µM (highest dose often 46.1 µM), for the others: top-dose activity, negative = less viability, usual class: cytotoxic. hit rate 1.6% among 360,000;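 also: NT is the 2HG producing partner of a matched IDH1 knockdown line; 0% = DMSO-treated cells and -100% = media-only wells without cells; nearly all actives have a fitted effect of over 55% in size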
#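 Luminescent CellTiter-Glo readout after 48 hours of compound exposure at 37 degrees C defined viability of HT-1080-NT cells. Activity was normalized to DMSO wells and cell-free media wells; concentration-response curves were fitted and assigned curve classes.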
# ATXN2 expr inh: Primary qHTS for Inhibitors of ATXN expression | hit rate 0.72% among 360,000 | AID 1745845, 2022 | HEK-293 ATXN2-luciferase reporter, luminescence, 24 h | Potency, µM (doses to about 57 µM), inactives show at the highest dose activity change, negative = inhibition, most hits filed as inhibitors; also: % is scaled to controls: 0 for no effect and ±100 for the full control effect; nearly all actives have a fitted effect of over 55% in size
#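 ATXN2-luciferase reporter cells (luciferase flanked by upstream and downstream ATXN2 gene portions) were treated 24 h at 37 °C with compounds at up to 57 uM. SteadyGlo luminescence gave expression; GF-AFC fluorescence gave viability.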
# TGFb inhibitor: qHTS for Inhibitors of TGF-b; hit rate 1.2% among 410,000; Potency, µM (series often up to 46.1 µM), inactives show at the top dose activity, negative = inhibition, most hits filed as inhibitors; HepG2 CAGA-GFP TGF-b/SMAD3 reporter, GFP fluorescence, 18 h; TGF-beta stimulated, 500 pg/mL final; also: % is scaled to controls: 0 for no effect and ±100 for the full control effect; nearly all actives have a fitted effect of over 65% in size
#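 Inhibition was scored as loss of TGF-beta-induced (500 pg/mL final, 18 hours, 37 degrees C) GFP in HEPG2 cells carrying a CAGA-GFP reporter, in DMEM with 1% FBS. Well GFP was summed per cell; Activity was normalised to unstimulated and stimulated DMSO wells, then concentration-response fitting.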
# Active calls of the source: *; i = inactive; ? = inconclusive; . = no result shown. Calls follow the shape of the dose curve; as a rule, active = well fitted curve in the direction sought with a large enough effect; inconclusive = small, poorly fitted or top-dose-only effect, or another doubt; inactive = no such curve, though single readings can be large; an effect the other way counts as inactive or inconclusive. Potency is read from the fitted curve at half-maximal effect.
SMILES,ATXN viability,HepG2 tox,HT1080 IDH1KD tx,HT1080-NT tox,ATXN2 expr inh,TGFb inhibitor
COc1ccc(CNC(=O)Cn2nnc(-c3ccc(C(F)(F)F)cc3)n2)cc1,i,-9%,.,.,0%,14%
Cc1ccc(-n2[nH]c(C)c(C=Nc3cc(C)ccn3)c2=O)cc1,i,-77%,23µM*,10µM*,-7%,-4%
CN(Cc1ccccc1)C(=O)C1CCN(S(=O)(=O)Cc2ccccc2)CC1,i,-7%,.,.,7%,-10%
CC(C)CNC(=O)C(=O)Nc1ccc2c(c1)N(S(=O)(=O)c1cccs1)CCC2,i,-7%,-7%,-13%,19%,18%
COc1ccc(CCN(C)CC(O)COC(c2ccc(F)cc2)c2ccc(F)cc2)cc1OC (stereo unspecified),i,-93%,?,23µM*,-20%,-110%
Cc1cc(C(=O)CSc2nc(N)cc(=O)[nH]2)c(C)n1CCc1ccc(F)cc1,i,-41%,26µM*,0%,-22%,5%
FC(F)Oc1ccc(NC(=S)NNc2ccnc3cc(Cl)ccc23)cc1,?,-12%,21µM*,26µM*,?,-27%
CC1C(=O)N2CCCc3cc(NC(=O)C(=O)NCCc4ccc(F)cc4)cc1c32 (stereo unspecified),i,-3%,21µM*,18µM*,1%,12%
CCOC(=O)c1c(C)oc2ncnc(N3CCN(c4cccc(Cl)c4)CC3)c12,?,-46%,.,.,?,11µM*
CC1CCN(C(=O)c2ccc([N+](=O)[O-])o2)CC1,i,-15%,-3%,14%,-10%,-4%
COc1ccc(NC(=O)C(=O)NCC2CCCN2S(=O)(=O)c2cc(C)ccc2C)cc1 (stereo unspecified),?,-20%,18µM*,?,-18%,0%
Cc1ccc(S(=O)(=O)N2CCN(C(=O)c3ccc(OCc4c(C)noc4C)cc3)CC2)cc1,i,-21%,-9%,-7%,-8%,5%
O=C(CN1c2ccccc2Sc2ccccc21)NNC(=O)Nc1ccc(Cl)cc1,i,-61%,21µM*,23µM*,-31%,?
COc1cc(C(C)=O)ccc1OCC(=O)Nc1ccc(C)c(S(=O)(=O)N2CCCCCC2)c1,?,-31%,-22%,-22%,28µM*,?
O=C(CCc1nc2cccnc2n1Cc1cccs1)Nc1cccc(Cl)c1,.,-19%,.,.,.,?
O=C(CCc1nnc2n(Cc3ccccc3Cl)c(=O)c3ccccc3n12)Nc1ccc(F)c(F)c1,.,-8%,.,.,.,-4%
CCCCN(CCN(CCCC)C(=O)N1CCOCC1)C(=O)N1CCOCC1,i,.,.,.,-14%,.
Cc1cccc2sc(NNC(=O)c3cc(-c4cccs4)nc4ccccc34)nc12,?,-41%,21µM*,?,?,?
Cc1cccc(NC(=O)c2ccc(C(=O)Nc3cccc(C)c3)nc2)c1,?,-19%,21µM*,?,-19%,?
CCOC(=O)C1=C(C)N=C2SC=C(C)N2C1c1ccc(OC)cc1 (stereo unspecified),i,-3%,21µM*,16µM*,-25%,-25%
CN(C)c1ccc(/C=C/c2cccc[n+]2[O-])cc1,.,13%,8%,18%,-19%,14%
Cc1cc(O)c(Sc2ncn[nH]2)cc1NS(=O)(=O)c1ccc(Cl)cc1,i,-3%,-8%,-7%,-4%,-8%
c1ccc(CN2CCN(c3ncnc4c3[nH]c3ccccc34)CC2)cc1,?,-29%,?,?,?,?
N#CC(C#N)=C1C=CC=CN1/C(=C\c1ccco1)C(=O)c1ccc(Br)cc1,?,13µM*,-12%,-4%,18µM*,3.2µM*
Cc1ccc([C@H]2C[C@H](O)[C@@H](n3cc(-c4ccc(F)cc4)nn3)CN2Cc2cccs2)cc1,?,-25%,?,?,?,3%

# Compound activity (PubChem BioAssay)
